Read-out in assay [1]: Thyroid Hormone Responsive (THRSP), THRSP (gene 7069)
Nature of the assay: LTEA_HepaRG_THRSP: Life Technologies and Expression Analysis (LTEA) Assay for Thyroid Hormone Responsive (THRSP) using HepaRG (AID 2283536; active means hit-call score of the fitted dose curve at least 0.9, where 1 is the maximum; inactive means score below 0.9). The conditions noted are these: mRNA level, 48 h; actives raise or lower the signal. A digest of the protocol:
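Differentiated HepaRG cells treated 48 h in serum-free induction medium with 8 half-log concentrations up to 100 uM (0.5% DMSO), duplicates. THRSP mRNA by TaqMan qRT-PCR normalised to ACTB, GAPDH, POLR2A; bidirectional fit versus DMSO.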

Read-out in assay [2]: Cellular tumor antigen p53 (Homo sapiens) (UniProt P04637)
Nature of the assay: LTEA_HepaRG_TP53: Life Technologies and Expression Analysis (LTEA) Assay for Tumor Protein P53 (TP53) using HepaRG (AID 2283537; active means hit-call score of the fitted dose curve at least 0.9, where 1 is the maximum; inactive means score below 0.9). Conditions: mRNA level, 48 h; actives raise or lower the signal. A digest of the protocol:
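Read-out is TP53 transcript level by microfluidic qRT-PCR, normalised to three housekeeping genes and fitted bidirectionally against DMSO. Human HepaRG cells received compounds for 48 h, highest concentration 100 uM.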

Read-out in assay [3]: UDP glucuronosyltransferase (UGT1A1), UGT1A1 (gene 54658)
Description: LTEA_HepaRG_UGT1A1: Life Technologies and Expression Analysis (LTEA) Assay for UDP glucuronosyltransferase (UGT1A1) using HepaRG (AID 2283538; active means hit-call score of the fitted dose curve at least 0.9, where 1 is the maximum; inactive means score below 0.9). Conditions: mRNA level, 48 h; actives raise or lower the signal. A digest of the protocol:
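Human liver HepaRG cultures receive test chemical for 48 h, up to 100 uM in 0.5% DMSO, with phenobarbital induction controls. UGT1A1 mRNA is measured by qRT-PCR and normalized to ACTB, GAPDH and POLR2A.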

Read-out in assay [4]: UDP glucuronosyltransferase (UGT1A6), UGT1A6 (gene 54578)
Nature of the assay: LTEA_HepaRG_UGT1A6: Life Technologies and Expression Analysis (LTEA) Assay for UDP glucuronosyltransferase (UGT1A6) using HepaRG (AID 2283539; active means hit-call score of the fitted dose curve at least 0.9, where 1 is the maximum; inactive means score below 0.9). The conditions noted are these: mRNA level, 48 h; actives raise or lower the signal. In outline:
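qRT-PCR readout of UGT1A6 mRNA (normalized to ACTB/GAPDH/POLR2A) in differentiated HepaRG cells after 48 h chemical exposure; 8 concentrations, top 100 uM, half-log steps, 0.5% DMSO. Bidirectional curve fit relative to DMSO baseline.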

Read-out in assay [5]: X-box binding protein 1 (XBP1), XBP1 (gene 7494)
Nature of the assay: LTEA_HepaRG_XBP1: Life Technologies and Expression Analysis (LTEA) Assay for X-box binding protein 1 (XBP1) using HepaRG (AID 2283540; active means hit-call score of the fitted dose curve at least 0.9, where 1 is the maximum; inactive means score below 0.9). Conditions: mRNA level, 48 h; actives raise or lower the signal. In outline:
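HepaRG, 48 h exposure, 8-pt half-log CRC top 100 uM, 0.5% DMSO vehicle, duplicates. Readout: TaqMan qRT-PCR of XBP1 mRNA, housekeeping-normalised (ACTB/GAPDH/POLR2A); bidirectional fit vs DMSO baseline.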

A short description of assay [6]: LTEA_HepaRG_LDH_cytotoxicity: Cytotoxicity Assessment in the Life Technologies and Expression Analysis (LTEA) Assay (AID 2283563).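 On AC50: LDH activity released into spent culture medium as a marker of cell death.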 A digest of the protocol:
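HepaRG (human liver line), 48 h exposure, 8-pt half-log series from 100 uM, 0.5% DMSO vehicle, duplicates. Read-out: LDH in spent medium. Positive-direction fit vs DMSO baseline.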

Assay [7] can be described thus: TOX21_p53_BLA_p2_viability: Viability Assessment in the Tox21 HCT-116 p53 Agonism Beta-lactamase Assay, Phase 2 (AID 2283591).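 Further: compound exposure lasted 16 h at 37 °C; actives lower the ATP signal meaning cytotoxicity.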 A digest of the protocol: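 HCT116 p53-bla cells, 4000/well, dosed after 5 h plating (217-fold dilution of DMSO stocks) and incubated 16 h at 37C. Viability taken as cellular ATP by CellTiter-Glo luminescence after 30 min RT; signal loss marks cytotoxicity.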

Assay [8] concerns the target Cellular tumor antigen p53 (Homo sapiens) (UniProt P04637). Nature of the assay: TOX21_p53_BLA_p2_ratio: Tox21 HCT-116 p53 Agonism Beta-lactamase Assay, Ratio, Phase 2 (AID 2283592). A digest of the protocol: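 In this cell-based reporter format, HCT116 cells were dosed with chemicals delivered from DMSO by 217-fold dilution and incubated 16 h at 37C. Emission at 460 and 530 nm after 2 h CCF4-AM loading provided the ratio, fitted upward versus DMSO.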

A short description of assay [9]: TOX21_p53_BLA_p3_viability: Viability Assessment in the Tox21 HCT-116 p53 Agonism Beta-lactamase Assay, Phase 3 (AID 2283593).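 Further: cells exposed to compound for 16 h before reading.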 A digest of the protocol:
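HCT116 cells, 4000/well, dosed 5 h after plating by pin transfer (217-fold dilution from DMSO stock) and incubated 16 h at 37C, 5% CO2. Viability read as ATP luminescence with CellTiter-Glo after 30 min at room temperature.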

Assay [10] in a line: TOX21_p53_BLA_p4_viability: Viability Assessment in the Tox21 HCT-116 p53 Agonism Beta-lactamase Assay, Phase 4 (AID 2283597).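 Further: hits lower the luminescence signal meaning cytotoxicity.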 In outline:
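We seeded HCT116 p53 reporter cells at 4000/well and waited 5 h. We then added compounds in DMSO at a 217-fold dilution and incubated for 16 h. Viability was read as CellTiter-Glo luminescence after 30 min at RT.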

Assay [11] can be described thus: Tanguay_ZF_120hpf_YSE_legacy: (Legacy) Oregon State University Tanguay Lab 120 Hour Post-fertilization zebrafish Assay for Yolk Sac Edema (AID 2283634).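 On AC50: actives raise the incidence of yolk sac edema above the DMSO baseline.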 In outline: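 Binary brightfield scoring of yolk sac edema at 120 hpf; DMSO baseline, gain-of-signal fitting. Dechorionated 5D larvae, one per well, static exposure 6–120 hpf, 28C, 0.64% DMSO. Dead embryos not scored.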

Assay [12] is described as follows: Tanguay_ZF_120hpf_AXIS_legacy: (Legacy) Oregon State University Tanguay Lab 120 Hour Post-fertilization zebrafish Assay for Body Axis Malformation (AID 2283635).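 On AC50: potency for an increased fraction of larvae scored with body axis malformation.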 A digest of the protocol:
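Embryos: 5D wild-type, pronase-dechorionated 4 hpf; static exposure 6–120 hpf, 28C, sealed, dark, 1 embryo/well, 0.64% DMSO. 120 hpf axis malformation scored present/absent; dead embryos excluded. Analysed as gain of signal vs DMSO.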

Assay [13] is described as follows: Tanguay_ZF_120hpf_EYE_legacy: (Legacy) Oregon State University Tanguay Lab 120 Hour Post-fertilization zebrafish Assay for Eye Malformation (AID 2283636).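 Further: binary presence or absence of eye malformation scored by brightfield in 120 hpf larvae.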 A digest of the protocol:
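Dechorionated Tropical 5D zebrafish embryos, one per well from 6 hpf, static exposure to 120 hpf at 28C, 0.64% DMSO. Eye malformation scored present/absent by brightfield; dead embryos not scored.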

Assay [14] is described as follows: Tanguay_ZF_120hpf_SNOU_legacy: (Legacy) Oregon State University Tanguay Lab 120 Hour Post-fertilization zebrafish Assay for Snout Malformation (AID 2283637). In outline:
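Dechorionated tropical 5D wild-type zebrafish embryos exposed statically from 6 to 120 hpf at 28C, one per well, in 0.64% DMSO. Snout malformation scored as present/absent by brightfield at 120 hpf; dead embryos not scored.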

In assay [15] the target is Cellular tumor antigen p53 (Homo sapiens) (UniProt P04637). Description: TOX21_p53_BLA_p5_ratio: Tox21 HCT-116 p53 Agonism Beta-lactamase Assay, Ratio, Phase 5 (AID 2283599). In outline: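 HCT-116 p53-bla cells (4000/well) plated 5 h, dosed with compound (217-fold DMSO dilution) for 16 h at 37 C; CCF4-AM substrate 2 h at room temperature. Activity is the 460/530 nm emission ratio (405 nm excitation), fitted in gain-of-signal direction versus DMSO.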
Chain of Cellular tumor antigen p53 (Homo sapiens) (P04637 whole entry, looked up): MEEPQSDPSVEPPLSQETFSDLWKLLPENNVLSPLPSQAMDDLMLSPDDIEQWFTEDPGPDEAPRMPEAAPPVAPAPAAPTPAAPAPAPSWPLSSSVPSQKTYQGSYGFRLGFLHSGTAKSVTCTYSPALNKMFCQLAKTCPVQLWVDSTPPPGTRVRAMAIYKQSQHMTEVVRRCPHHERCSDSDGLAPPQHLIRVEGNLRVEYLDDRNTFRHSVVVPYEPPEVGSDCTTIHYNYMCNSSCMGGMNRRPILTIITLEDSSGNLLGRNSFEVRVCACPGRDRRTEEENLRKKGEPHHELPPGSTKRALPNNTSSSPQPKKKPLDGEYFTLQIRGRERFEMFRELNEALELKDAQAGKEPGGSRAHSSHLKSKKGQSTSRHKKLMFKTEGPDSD

For assay [16] the target is unchanged. Nature of the assay: TOX21_p53_BLA_p4_ratio: Tox21 HCT-116 p53 Agonism Beta-lactamase Assay, Ratio, Phase 4 (AID 2283601). In outline: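 HCT-116 p53 beta-lactamase reporter cells (4000/well) preincubated 5 h, then compound (217-fold dilution of DMSO stock) for 16 h at 37C. CCF4-AM substrate added 2 h at room temperature; 460/530 nm emission ratio fitted upward versus DMSO.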

Assay [17] can be described thus: Tanguay_ZF_120hpf_MORT_legacy: (Legacy) Oregon State University Tanguay Lab 120 Hour Post-fertilization zebrafish Assay for Mortality (AID 2283633). In outline: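 Brightfield scoring of embryo death (binary) at 24 and 120 hpf; static exposure 6–120 hpf, 28C, sealed and foil-covered. Pronase-dechorionated 5D wild-type larvae, single embryo per well. DMSO 0.64% v/v; trimethyltin chloride 5uM positive control.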

In assay [18] the target is Cellular tumor antigen p53 (Homo sapiens) (UniProt P04637). Nature of the assay: TOX21_p53_BLA_p3_ratio: Tox21 HCT-116 p53 Agonism Beta-lactamase Assay, Ratio, Phase 3 (AID 2283596). A digest of the protocol: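 HCT116 p53-bla cells (4000/well) given compound in DMSO (217-fold dilution) after 5 h, incubated 16 h at 37C. CCF4-AM substrate 2 h at room temperature; 460/530 nm emission ratio, gain fitted against DMSO.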

A short description of assay [19]: TOX21_p53_BLA_p5_viability: Viability Assessment in the Tox21 HCT-116 p53 Agonism Beta-lactamase Assay, Phase 5 (AID 2283600). A digest of the protocol:
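Compounds, pinned from DMSO at 217-fold dilution, were left on the cells for 16 h. The viability endpoint was ATP content measured by CellTiter-Glo luminescence, where falling signal reflects cytotoxicity.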

Drawing on PubChem BioAssay (EPA / NIEHS), this text covers outcome and AC50 for seven compounds.

What is called AC50 is the concentration at which the activity in the assay is half-maximal.

Structures are written as SMILES. Inconclusive results are not listed. The source made the active and inactive calls. How the source made its calls, unless noted: active means hit-call score of the fitted dose curve at least 0.9, where 1 is the maximum; inconclusive means response in the unintended direction; inactive means score below 0.9.

For `CC(C)CCO`, the outcome in assay [1], in assay [2], in [3], in assay [4], in assay [5] and in assay [6] was inactive. The result in assay [7], in [8], in assay [9], in [10], in assay [11] and in assay [12] was inactive. In addition, the outcome in assay [13] and in assay [14] was inactive.
`CNS(=O)(=O)c1cc(C(=O)N2CCC(CCN3C4CCC3CC(n3c(C)nc5ccccc53)C4)(c3cccc(F)c3)CC2)c(Cl)cc1F` (stereo not drawn): the outcome in assay [1], in assay [2], in assay [5], in [8], in [15] and in assay [16] was inactive. The call in assay [11], in [12] and in assay [14] was inactive. Also, the AC50 in assay [3] was 9.92 µM (active); in [4], 50 µM (active); in [6], 32.2 µM (active); in assay [7], 26.9 µM (active); in assay [9], 46.1 µM (active); in assay [10], 16.2 µM (active).
Regarding `CCCCC(CC)COC(=O)c1ccc(C(=O)OCC(CC)CCCC)cc1` (stereo not drawn), the compound was called inactive in assay [1], in [2], in assay [3], in assay [4], in [5] and in [6]. In addition, the outcome in [7], in [8], in assay [9], in [10], in assay [15] and in assay [16] was inactive. The result in [17], in assay [11], in assay [12] and in assay [14] was inactive.
On to `Fc1ccccc1[C@@H](F)COC1CCC(Nc2ncnc3[nH]ncc23)CC1` (stereo partly drawn), for which the compound was called inactive in [1], in [2], in assay [5], in assay [6], in assay [7] and in assay [8]. For the same compound, the outcome in assay [9], in assay [18], in assay [10], in assay [15], in assay [16] and in [17] was inactive. Also, the compound was classed as inactive in assay [12] and in assay [14]. For the same compound, the AC50 was 68 µM (active) in assay [3], 50 µM (active) in assay [4] and 23.9 µM (active) in assay [11].
For `O=c1[nH]c2ccc(S(=O)CCN3CCC(Cc4ccc(F)cc4)CC3)cc2o1` (stereo not drawn), the AC50 in assay [1] was 85.5 µM (active). For the same compound, the outcome in assay [2], in [3], in assay [4], in assay [5], in assay [6] and in assay [8] was inactive. The compound was classed as inactive in [9], in assay [18], in assay [10], in assay [15], in [16] and in [17]. Moreover, the compound was classed as inactive in [11], in assay [12], in assay [13] and in assay [14].
Consider `O=C(O)CCN(C1(C(=O)NO)CCCC1)S(=O)(=O)c1ccc(Oc2ccc(F)cc2)cc1`, for which the outcome in [1], in assay [2], in assay [3], in assay [4], in assay [5] and in [6] was inactive. For the same compound, the result in assay [8], in assay [9], in assay [19], in [11] and in [14] was inactive.
In the case of `CCc1cc(SCc2sc(-c3ccc(C(F)(F)F)cc3)nc2CN2CCN(c3ccc(OC)cc3)CC2)ccc1OCC(=O)O`, the compound was classed as inactive in assay [1], in [17], in assay [11], in assay [13] and in assay [14]. The AC50 in assay [2] was 7.74 µM (active); in assay [3] it was 7.28 µM (active); in assay [4], 7.77 µM (active); in [5], 94 µM (active); in assay [6], 16.2 µM (active); in assay [7] it was 7.48 µM (active). Also, the AC50 in [8] was 46.1 µM (active); in assay [9] it was 17.2 µM (active); in assay [18], 59.9 µM (active); in assay [10] it was 4.42 µM (active); in assay [15], 67 µM (active); in assay [16], 9.5 µM (active). The AC50 in [12] was 26 µM (active).
